Here are results for three compounds from PubChem BioAssay AID1347155 (National Center for Advancing Translational Sciences (NCATS), 2019).

Records with an inconclusive call do not appear. Entries that show only a call come without a potency. Calls of active or inactive are those of the source. The call rests on the fitted dose curve; in most records, active means well fitted inhibition curve with a large enough effect; inconclusive means small, poorly fitted or top-dose-only effect; inactive means no such curve, though single readings can be large or run the other way.

This assay relates to Zika virus NS2B-NS3 protease (linked). Kind of assay: Optimization screen NINDS Rhodamine qHTS for Zika virus inhibitors: Linked NS2B-NS3 protease assay. The note with it: fluorogenic rhodamine substrate; series mostly up to 105 µM. An outline of the steps:
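Linked NS2B-NS3 (GGGGSGGGG linker), 25 nM in 10 mM Tris-HCl pH 8.0, 0.01% Tween 20, preincubated 15 min with compound (up to 114 µM). Rhodamine110 substrate 1.5 µM; fluorescence change over 15 min (~15% conversion) fitted to 4-parameter Hill.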
(In qHTS, concentration-response curves come from the screen itself.)
On to `Nc1ccn([C@@H]2O[C@H](CO)[C@@H](O)C2(F)F)c(=O)n1`, for which the Potency entry was “inactive”.

Take `Nc1ncnc2c1ncn2[C@@H]1O[C@H](C[C@@H](N)CC[C@H](N)C(=O)O)[C@@H](O)[C@H]1O`: the Potency entry was “inactive”.

`CO[C@H]1C[C@@H](O[C@@H]2/C(C)=C/C[C@@H]3C[C@@H](C[C@]4(CC[C@H](C)[C@@H](C5CCCCC5)O4)O3)OC(=O)[C@@H]3C=C(C)/C(=N/O)[C@H]4OC/C(=C\C=C\[C@@H]2C)[C@]43O)O[C@@H](C)[C@H]1O`: the Potency is 24.8 µM (active).
